Assay outcomes deposited in PubChem BioAssay by several laboratories.
ADAM17 inh – inhibits human ADAM17. inhibition, % at 6.95 µM. P78536. recombinant ADAM17, EDANS/DABCYL FRET peptide cleavage. 370,000 compounds, 0.83% hits;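 active = inhibition above the mean of compounds lying between control limits plus 3 SD, set per campaign, cut at about 8.5% in these data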
FAS TE block – FAS thioesterase (human) inhibition. P49327. recombinant FAS-TE, OMFH fluorogenic substrate, fluorescence endpoint. inhibition, % at 15 µM. 360,000 compounds, 0.67% hits. AID 602261;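 active = compounds whose normalised, plate-corrected inhibition of enzyme fluorescence in the single-dose primary screen is 50% or more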
proKLK7 act – activators of human kallikrein-7 zymogen | 370,000 compounds, 0.9% hits | activation, % at 7 µM | P49862 | purified proKLK7, EDANS-DABCYL substrate fluorescence; 100% is mature enzyme control, 0% vehicle;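 active = activation above the mean of all tested compounds plus 3 SD, computed per campaign excluding outliers beyond control limits, cut at about 13% in these data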
Target sequence (P49862 whole entry, looked up): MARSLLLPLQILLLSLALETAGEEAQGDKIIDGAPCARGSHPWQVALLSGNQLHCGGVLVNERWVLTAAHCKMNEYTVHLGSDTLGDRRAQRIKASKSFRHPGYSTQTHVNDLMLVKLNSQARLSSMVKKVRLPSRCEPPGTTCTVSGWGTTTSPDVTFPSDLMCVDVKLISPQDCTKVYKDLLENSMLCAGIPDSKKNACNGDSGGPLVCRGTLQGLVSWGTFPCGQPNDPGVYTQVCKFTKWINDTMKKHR
NR3A LBD binder – NR3A (human) ligand-binding domain modulation | NR3A LBD differential scanning fluorimetry, Tm shift; 0% = protein alone, 100% = glycine-bound protein | Tm shift relative to glycine control, % at 25 µM | 340,000 compounds, 2.5% hits | AID 1259313;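 active = melting temperature shift of at least 10% of the positive control shift, at one fixed dose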
ADAM10 inh – ADAM10 inhibition, QFRET primary screen; O14672; recombinant ADAM10, EDANS/DABCYL FRET peptide cleavage, 3 h; inhibition, % at 7 µM; 370,000 compounds, 0.62% hits;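 active = inhibition above a per-campaign cutoff equal to the mean of compounds falling between control-based bounds plus 3 SD, cut at about 20% in these data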
ADAM10 counter – counter-screen for ADAM17 exosite inhibitors: inhibitors of human ADAM10. shares compounds with ADAM17 inh. recombinant ADAM10, EDANS/DABCYL FRET peptide cleavage, 3 h. inhibition, % at 6.95 µM. 2,900 compounds, 47% hits. AID 743256;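 active = mean inhibition over the triplicate runs exceeds the activity threshold set in the earlier primary screen, cut at about 20% in these data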
ADAM17 confirm – human ADAM17 inhibition, confirmation; inhibition, % at 6.95 µM; 2,900 compounds, 65% hits; recombinant ADAM17, EDANS/DABCYL QFRET peptide cleavage; shares compounds with ADAM17 inh;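 active = mean inhibition across replicates above the hit cutoff set in the primary screen, cut at about 8.5% in these data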
Numbers stand for hits; n = inactive; x = no result shown. The list is not random: actives were taken first. Their share in the collection is about 4.6%.

SMILES	ADAM17 inh	FAS TE block	proKLK7 act	NR3A LBD binder	ADAM10 inh	ADAM10 counter	ADAM17 confirm
CCN(CC)S(=O)(=O)c1ccc(OC)c(NC(=O)c2ccc(OC)c([N+](=O)[O-])c2)c1	13	n	n	n	n	n	n
COc1ccccc1CN(C)C[C@@H]1OCc2cnnn2CCCC(=O)N([C@H](C)CO)C[C@H]1C	8.7	n	n	x	n	n	n
O=C(N[C@@H](Cc1ccccc1)C(=O)N1CCC2CCN(S(=O)(=O)c3ccccc3)CC21)[C@@H]1CCCN1 (stereo not given in full)	n	x	n	x	n	x	x
CCN1C(=O)[C@H]2[C@@H](c3ccc(C)cc3)N[C@]3(CCCN(Cc4ccc(C(F)(F)F)cc4)C3=O)[C@H]2C1=O	n	n	n	x	n	x	x
Cc1c(C(=O)N2CC3(CC(c4cccc(NC(=O)CC(c5ccccc5)c5ccccc5)c4)=NO3)C[C@@H]2C(N)=O)cc([N+](=O)[O-])cc1[N+](=O)[O-] (stereo not given in full)	11	n	n	n	n	34	19
CC(=O)N1CCOc2ccc(S(=O)(=O)N3CCC(C(=O)Nc4ccc(F)cc4)CC3)cc21	n	n	n	n	n	x	x
Cc1cccc(/C(N)=N/OC(=O)N2CCOCC2)c1	13	n	n	n	n	n	12
COc1ccc(CCNC2=C(Cl)C(=O)N(CCc3ccccc3)C2=O)cc1OC	n	n	n	n	n	x	x
COc1cccc(-c2ccc3ncnc(NCc4ccc5c(c4)OCO5)c3c2)c1	11	n	n	n	n	n	n
COc1ccc2nc(NC(=S)N(C)C)sc2c1	13	n	n	24	n	n	n
CCS(=O)(=O)c1c([N+](=O)[O-])ncn1C	n	n	n	n	n	x	x
COC(=O)CC[C@H](/C=C/C(=O)OC(C)(C)C)Sc1ccc(C(C)(C)C)cc1	n	x	n	x	n	x	x
CCc1ccc(/C=C2/Sc3ccccc3N(CC(=O)NCC3CCCO3)C2=O)cc1 (stereo not given)	8.8	n	n	n	n	n	n
Cc1cccc(N2CCN(C(=O)c3ccc(CS(=O)Cc4ccc(Cl)cc4)o3)CC2)c1C (stereo not given)	11	n	n	n	n	n	12
O=C(CSc1nc(Nc2ccccc2)nc(N2CCOCC2)n1)Nc1cccc([N+](=O)[O-])c1	10	n	n	17	n	38	22
COCCCNC(=O)C[C@H]1C[C@@]2(C(=O)OC)C(=C[C@H](C(C)C)O[C@@H]2C2CC2)N(Cc2ccc(Cl)cc2Cl)C1=O	n	x	n	x	n	x	x
Cn1c(=O)c(Nc2ccc(O)cc2)c2c3c(cccc31)C(=O)c1ccccc1-2	9.2	n	n	n	n	n	15
COC(=O)[C@]1(C#N)CC(=O)N(CC(C)C)[C@@H]1c1ccccc1	n	x	n	x	n	x	x
CS(=O)(=O)c1ccccc1-c1nc(-c2ccc(C(F)(F)F)cc2)no1	8.7	n	n	n	n	n	n
CC1=C2NC(N)=[N+](Cc3ccccc3)CC2n2c(=O)n(-c3ccccc3)c(=O)n2C1 (stereo not given)	n	x	n	x	n	x	x
O=S1(=O)CCN(Cc2ccc(Cl)cc2)CC1	9.2	n	n	n	n	n	n
CC(C)(C)c1csc(NNC(=O)c2ccc(Br)cc2)n1	8.7	n	n	n	n	n	n
Cc1cccc2cc(C3CC(c4ccco4)=NN3S(C)(=O)=O)c(Cl)nc12 (stereo not given)	n	n	n	n	n	x	x
O=C(Nc1ccc(F)cc1)OCc1cn(Cc2cccc(Cl)c2)nn1	n	x	n	x	n	x	x
CCN1CCCCC(NC(=O)Cc2ccccc2)C1=O (stereo not given)	n	x	n	x	n	x	x
CCN(C(=O)CSc1nnc(-c2cccnc2)n1Cc1ccco1)c1ccccc1	n	x	n	x	n	x	x
